IMPase Li cell = qHTS Assay for Identifying the Cell-Membrane Permeable IMPase Inhibitors: Potentiation with Lithium. Potency, µM (highest dose often 59.4 µM), for the others: at the highest dose activity, negative = IMPase inhibition, actives largely listed as inhibitors. CHO-M1 cells, IP1 TR-FRET (IP-One), carbachol + lithium. 0.35% of 210,000 active. AID 1457, 2008; active = well fitted inhibition curve with a large enough effect; inconclusive = small, poorly fitted or top-dose-only effect; inactive = no such curve, though single readings can be large or run the other way;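 also: IP1 builds up when IMPase is blocked and the TR-FRET signal falls; potency is read from the fitted curve at half-maximal effect; plate controls were basal vehicle for no effect and high inhibitor control for full effect; nearly all actives have a fitted effect of over 50% in size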
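CHO cells stably expressing M1 receptor (2000/well) were cultured 16–30 h, then exposed to compounds with a small lithium addition for 30 min at 37C. IP1 was measured by TR-FRET competition; AC50 from Hill fits.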
PNC assembly inh = High Content Assay for Compounds that inhibit the Assembly of the Perinucleolar Compartment; PC3M PTB-GFP, PNC prevalence imaging, 16 h; hits give low values; activity change (PNC), negative = inhibition, % at 10 µM; 3.1% of 140,000 active;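 active = readout at or below -70, meaning at least 70% loss of cells showing the perinucleolar compartment, a nuclear body marking cancer cells; inconclusive = readout between -30 and a set limit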;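 also: plate controls were DMSO wells for no effect and camptothecin positive control wells for full effect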
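PC3M cells stably expressing PTB-GFP, 750–1000 cells/well, treated 16 h at 37 °C with compound (23 nl of library stock), in duplicate. After paraformaldehyde fixation and Hoechst stain, imaged at 20x; PNC prevalence scored by image analysis.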
HPGD block = qHTS Assay for Inhibitors of HPGD (15-Hydroxyprostaglandin Dehydrogenase); 4.3% of 150,000 active; 15-hydroxyprostaglandin dehydrogenase [NAD(+)] (Homo sapiens), P15428; Potency, µM, without a hit: top-dose activity change, negative = inhibition, most hits filed as inhibitors; purified HPGD, NADH fluorescence kinetic, PGE2 substrate; also: potency is read from the fitted curve at half-maximal effect
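20 nM HPGD preincubated 15 min at room temperature with compound in 50 mM Tris-HCl pH 8, 0.01% Tween 20. Started with 1 mM NAD+ and 30 uM prostaglandin E2; NADH fluorescence (360/450 nm) read 5 times over 30-s intervals, last minus first.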
IMPase inh = qHTS Assay for Identifying the Cell-Membrane Permeable IMPase Inhibitors; Inositol monophosphatase 1 (Rattus norvegicus), P97697; CHO-M1 cells, IP1 accumulation, HTRF TR-FRET ratio; inhibition (IP1 accumulation), % at 46.1 µM; 120,000 tested, under 10 active; AID 901, 2007; active = well fitted curve in the direction sought with a large enough effect in the signal ratio, not every such curve was filed as active; inconclusive = small, poorly fitted or top-dose-only effect, or a change in a side signal; inactive = no such curve, though single readings can be large or run the other way; the % refers to the signal ratio;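 also: cells stimulated with carbachol in lithium chloride buffer; plate controls were DMSO basal wells for no effect and reference inhibitor wells for full effect; higher means more IMPase inhibition seen as more IP1 and lower FRET ratio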
Target sequence (P97697 whole entry, looked up): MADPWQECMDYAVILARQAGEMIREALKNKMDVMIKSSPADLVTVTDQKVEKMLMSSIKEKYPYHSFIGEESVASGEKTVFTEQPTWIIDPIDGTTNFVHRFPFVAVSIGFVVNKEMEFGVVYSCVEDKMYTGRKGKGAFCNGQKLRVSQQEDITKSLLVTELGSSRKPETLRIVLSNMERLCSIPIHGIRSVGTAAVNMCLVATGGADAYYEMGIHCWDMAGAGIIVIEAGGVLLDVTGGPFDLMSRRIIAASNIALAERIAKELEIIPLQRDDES
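Cellular IMPase inhibition is scored as a rise in cytosolic IP1, detected by competitive TR-FRET between d2-labelled IP1 and a europium anti-IP1 antibody. M1-expressing CHO cells were stimulated with carbachol for 30 min at 37C, with lithium (50 mM LiCl) present in the buffer.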
ALDH1A1 inh = qHTS Assay for Inhibitors of Aldehyde Dehydrogenase 1 (ALDH1A1); Purified ALDH1A1, NADH fluorescence, propionaldehyde substrate; Potency, µM (titrated, usually from 75.3 µM), for inactives: at the highest dose activity, negative = inhibition, most hits filed as inhibitors; 7.3% of 220,000 active; AID 1030, 2008;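 also: potency is read from the fitted curve at half-maximal effect; plate controls were no enzyme wells and a reference inhibitor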
Target sequence (P00352 whole entry, looked up): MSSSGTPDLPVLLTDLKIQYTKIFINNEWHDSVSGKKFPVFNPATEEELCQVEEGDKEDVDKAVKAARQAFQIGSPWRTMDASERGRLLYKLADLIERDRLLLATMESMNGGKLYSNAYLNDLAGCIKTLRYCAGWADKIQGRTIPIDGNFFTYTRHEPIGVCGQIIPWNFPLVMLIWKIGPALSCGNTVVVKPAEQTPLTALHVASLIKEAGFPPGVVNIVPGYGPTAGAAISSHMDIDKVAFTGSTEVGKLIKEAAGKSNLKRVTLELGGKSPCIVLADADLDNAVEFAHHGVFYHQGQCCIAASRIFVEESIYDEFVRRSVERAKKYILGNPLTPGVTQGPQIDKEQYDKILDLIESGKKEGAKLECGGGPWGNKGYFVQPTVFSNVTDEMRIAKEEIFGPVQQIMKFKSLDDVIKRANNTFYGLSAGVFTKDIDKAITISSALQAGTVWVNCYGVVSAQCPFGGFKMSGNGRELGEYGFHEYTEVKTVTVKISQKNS
* = called active by the depositor; ? = inconclusive; . = no result given; ! = not active in a repeat; [ ] = dose if it differs, or a comment. This is a sample that favours compounds with a hit; in the whole collection about 11% have one here. Unless noted, calls follow the shape of the dose curve; as a rule, active = well fitted inhibition curve with a large enough effect (not every such curve was filed as active); inconclusive = small, poorly fitted or top-dose-only effect, or another doubt; inactive = no such curve, though single readings can be large or run the other way. Unless noted, % is scaled to controls: 0 for no effect and ±100 for the full control effect.

SMILES	IMPase Li cell	PNC assembly inh	HPGD block	IMPase inh	ALDH1A1 inh
Fc1ccc(-c2ccnc(=S)[nH]2)cc1	-9%	33	18µM*	3	?
Cc1oncc1C(=S)Nc1ccccc1	-10%[38.3 µM]	-92*	-16%	2	?
Cc1[nH]nc(N=CC2=C(O)CC(C)(C)CC2=O)c1-c1ccc(Cl)cc1	23%[38.3 µM]	-14	-19%	-6	14µM*
CC(=O)N1CCC2(CC1)CN(C(c1ccccc1)c1ccccc1)C2	-3%	.	-6%	.	0%
O=c1c2c([N+](=O)[O-])cc([N+](=O)[O-])cc2sn1-c1ccc(Br)cc1	4%	-7	2.2µM*	-1	1.4µM*
O=C(CSc1ncnc2ccccc12)NCc1ccco1	-4%	-26	16µM*	-11[1.84 µM]	22%
O=Cc1ccc(-c2ccccc2C(=O)O)o1	-1%	.	.	.	-10%
COc1cccc(NC(=O)c2sc3nc(C)c(C(=O)Nc4ccc(C)cc4C)c(-c4ccc(C)o4)c3c2N)c1	.	.	.	-4	.
Cc1ccc(C)c(NC(=O)CN(C)C(=O)[C@@H](NC(=O)c2ccc(C(C)(C)C)cc2)C(C)C)c1	28%	-98*	-6%	-3	-6%
c1ccc2c(c1)CCN2CCN1CCc2ccccc21	12%[38.3 µM]	44	-15%	?	40µM*
O=C(NCCO)C1COc2ccccc2O1 (centres undefined)	-7%	.	.	.	6%
COc1cccc(-c2noc(C3CCCN(C(=O)Cc4ccccc4)C3)n2)c1 (centres undefined)	21%[38.3 µM]	-16	-1%	-3	13µM*
CC(O)Cn1c(=O)c2c(nc(Br)n2Cc2ccccc2)n(C)c1=O (centres undefined)	5%	-119*	-8%	0	6%
N#Cc1c(N)[nH]c(=S)c(C#N)c1-c1ccccc1	13µM*	16	-24%	?	28µM*
Cc1ccc(-c2csc3ncnc(Oc4ccc5c(C)cc(=O)oc5c4)c23)cc1	-1%	?	?	.	-1%
c1cc(-c2cccs2)nc(-c2cccs2)c1	-17%	?	?	.	?
Cc1cc(C)cc(-n2ccnc2SCC(=O)Nc2ccc3c(c2)OCCO3)c1	31%[38.3 µM]	-85*	-11%	?	?
CCOC(=O)N1CCN(C(=O)CSc2ccc3nnc(-c4ccncc4)n3n2)CC1	1%	.	.	.	-1%
CC#CCN1c2ccccc2[C@]23C[C@@H](C(=O)OC)N(S(=O)(=O)CCCC)C2=NC(C(=O)OC)=C(C(=O)OC)[C@H]13	5%	.	-8%	.	3%[13.5 µM]
O=C(/C=C/c1ccco1)NC(=S)Nc1ccccn1	10%[38.3 µM]	5	16µM*	-3	?
Cc1nn(Cc2ccccc2Cl)c(C)c1C(=O)Nc1nnc(C2CC2)s1	22%[38.3 µM]	-97*	-25%	2	?
CCCOc1ccc(C(=O)Nc2nc(C)c(Cc3ccc4c(c3)OCO4)s2)cc1	10µM*	?	?	.	?
O=C(Nc1cccc(S(=O)(=O)N2CCCCC2)c1)c1ccc(S(=O)(=O)C(F)F)cc1	17%	.	.	.	?
COCCNC(=S)Nc1ccc([N+](=O)[O-])cc1C	-4%	.	.	.	?
CC(=O)Oc1ccc(OC(C)=O)c(SCCCCCN2CCOCC2)c1	8%[38.3 µM]	93	18µM*	28	3%
SMILES	IMPase Li cell	PNC assembly inh	HPGD block	IMPase inh	ALDH1A1 inh
O=C(CS(=O)(=O)c1cn(Cc2ccc(F)cc2)c2ccccc12)N1CCCCC1	8%	-100*	-22%	-13	?
CCOC(=O)CC1=NN(c2ccccc2)C(=O)C1	-2%	.	.	.	3%
O=[N+]([O-])c1ccc(-n2nnnc2CN2CCOCC2)cc1	3%	.	.	.	7%
COc1ccc(-n2c(Cc3cccn3C)nnc2SCC(=O)Nc2ccc(F)cc2F)cc1	7%	6	-12%	1	10µM*
Cc1ccc(NNC(=O)c2ccno2)cc1Cl	.	.	.	.	14µM*
O=C(CC(c1ccccc1)c1ccco1)N1CCOCC1 (centres undefined)	-2%	-3	18µM*	7	40µM*
CCCc1cc(=O)[nH]c(SCc2cccc(C)c2)n1	-3%[38.3 µM]	34	14µM*	8	?
CC(C)OC(=O)c1sc2nc(-c3ccccc3)ccc2c1N	-27%[38.3 µM]	-100*	?	?	?
CC1CCN(c2ncnc3nc[nH]c23)CC1	28%[38.3 µM]	-10	-9%	7	6%
CC(=O)NN1C(=O)/C(=C/c2ccc(Br)o2)SC1=S	7%[38.3 µM]	32	?	10	25µM*
Cc1nc(SCC(=O)c2ccc(F)cc2)n[nH]1	5%[38.3 µM]	?	10µM*	-11	4.5µM*
O=C(O)c1cc(NCc2cccs2)ccc1N1CCOCC1	20%[38.3 µM]	26	-17%	5	1%
CC(C)c1nc(N2CCN(C(=O)c3ccco3)CC2)c2c3c(sc2n1)CCCC3	20%[38.3 µM]	-16	?	-3	?
COc1ccc(S(=O)(=O)NCC(c2cccnc2)N2CCN(c3ccccc3OC)CC2)cc1C (centres undefined)	-3%[38.3 µM]	-13	-9%	-3	?
COC(=O)c1c(NC(C)=O)sc2c1CCCC2	-8%[38.3 µM]	34	-23%	5	25µM*
COc1ccc(Oc2ncc3nc(-c4ccc(F)cc4)c(=O)n(CCC#N)c3n2)cc1	1%	.	.	.	-3%
CC(C)CC(=O)NC(=S)Nc1ccccc1C(F)(F)F	7%	8	?	.	18µM*
Cn1c(C(=O)NCC2CCCO2)cc2oc3ccccc3c21 (centres undefined)	10%[38.3 µM]	-6	1.4µM*	-2	-7%
Cc1ccc2c(c1)C(=O)C1(O)CCN(c3ccccc3)C1=N2 (centres undefined)	2%	.	-5%	.	-5%
CCOC(=O)c1cc(-c2ccccc2)sc1NC(=O)CC	-7%	-16	?	-4	?
CCc1cc2c(nc1CC)CCN(CC/C(C)=N/OC[C@@H](O)[C@@H]1O[C@@H]3OC(C)(C)O[C@@H]3[C@H]1O)C2	.	.	.	.	-3%[13.5 µM]
CCOC(=O)Cc1csc(/C(=N/O)C(N)=O)n1	14%[38.3 µM]	0	-12%	3	28µM*
CCCn1c2c(c(O)c(C(=O)Nc3ncccc3O)c1=O)CCCC2	.	?	.	-2	5.6µM*
C#CCCCO/N=C1/C[C@@H](O)[C@@H](O)[C@@H]2[C@@H]3C(=O)N(Cc4ccc5c(c4)OCO5)C(=O)[C@H]3CC[C@H]12	.	.	.	.	-6%[13.5 µM]
COc1ccc(CNC(=O)CN(C2CCCCC2)S(C)(=O)=O)cc1	7%	-2	-2%	.	?
FC(F)(F)c1ccc(Oc2ccc(Cl)cc2Br)nc1	9%	.	.	.	-6%
Cn1nc(-c2ccc(OCC(=O)Nc3ccc(Cl)cc3)cc2)c2ccccc2c1=O	.	.	.	3	.
O=C1CCCN1CCNC(=S)Nc1ccccc1	30%[38.3 µM]	6	0%	8	12%

Screening data: PubChem, National Center for Advancing Translational Sciences (NCATS)
